Assay results: ChEMBL document CHEMBL3988442, “University of Dundee, Small-Polar-MMV Screening Library” (2021)
Out of some 66,000 compounds screened, about 960 (1.5%) showed an effect of 50% or more. Only a selection was taken, and strong results are over-represented in it overall.

Test system: Trypanosoma brucei
Experiment: Trypanosoma brucei 72 hour study
Type: functional, organism-based
Design: scale not given: in the data most compounds retested in dose-response had high values

COCCN1CCc2cc(C(=O)O)c(NCC3CC3)nc2CC1.O=C(O)C(F)(F)F.O=C(O)C(F)(F)F
Percent Effect (30.3 µM, […]): -92.37%

CCCn1nccc1C(=O)Nc1nc(C)c(C)s1
Percent Effect (30.3 µM, […]): 41.43%

CCn1nccc1C(=O)Nc1nc(C)c(C(C)=O)s1
Percent Effect (30.3 µM, […]): -2.793%

CCCn1nccc1C(=O)Nc1ncc(C)s1
Percent Effect (30.3 µM, […]): 83.34%

COCC1CC2(CCN(Cc3ccco3)CC2)CN1C(C)C.O=C(O)C(F)(F)F.O=C(O)C(F)(F)F (stereo unspecified)
Percent Effect (30 µM, 30.03 µM): 42.98%

COc1cc(N2CCCC(c3nccn3Cc3cscn3)C2)nc(N)n1 (stereo unspecified)
Percent Effect (30 µM, 30.03 µM): 59%

COCCn1ccnc1C1CCCN(c2cc(OC)nc(N)n2)C1 (stereo unspecified)
Percent Effect (30 µM, 30.03 µM): -68.81%

COc1cc(N2CCCC(c3nccn3CCN(C)C)C2)nc(N)n1 (stereo unspecified)
Percent Effect (30 µM, 30.03 µM): 42.15%

Cc1cccn2cc(CNCc3cccc4c3OCCCO4)nc12
Percent Effect (30.3 µM, […]): 17.5%

CCC[C@]12CN3C[C@](CCC)(CN(C1)C3c1[nH]c(=O)[nH]c(=O)c1C)C2=O (stereo partly specified)
Percent Effect (30 µM, 30.03 µM): -52.93%

CCc1noc(C2CCCCN2C(=O)c2cc(C)n(C)n2)n1 (stereo unspecified)
Percent Effect (30.3 µM, […]): -3.284%

Cc1csc(C2CCCCN2C(=O)c2cc(C(C)C)[nH]n2)n1 (stereo unspecified)
Percent Effect (10 µM): -49.47%

Cc1cccc(NC(=O)c2[nH]nc(C(C)C)c2Br)n1
Percent Effect (30.3 µM, […]): 56.85% | Percent Effect (10 mM, 10 mM as filed; unlikely as a test dose): 8.768%

CC(C)c1n[nH]c(C(=O)Nc2cc[nH]n2)c1Br
Percent Effect (30 µM, 30.03 µM): -42.25%

Cc1ccnc(NC(=O)c2[nH]nc(C(C)C)c2Br)c1
Percent Effect (30.3 µM, […]): 57.19% | Percent Effect (10 mM, 10 mM as filed; unlikely as a test dose): -20%

COc1ncccc1NC(=O)c1[nH]nc(C(C)C)c1Br
Percent Effect (30 µM, 30.03 µM): 7.14%

CC(C)c1n[nH]c(C(=O)Nc2ccccn2)c1Br
Percent Effect (30.3 µM, […]): 50.04% | Percent Effect (10 mM, 10 mM as filed; unlikely as a test dose): -45.45%

CC(C)c1n[nH]c(C(=O)NC(C)c2ccncc2)c1Br (stereo unspecified)
Percent Effect (30.3 µM, […]): 20.51% | Percent Effect (10 mM, 10 mM as filed; unlikely as a test dose): -71.89%

CC(C)c1n[nH]c(C(=O)Nc2ccncc2)c1Br
Percent Effect (30 µM, 30.03 µM): -10.71%

COc1ccccc1NC(=O)c1[nH]nc(C(C)C)c1Br
Percent Effect (30 µM, 30.03 µM): -9.686%

CC(C)c1n[nH]c(C(=O)Nc2ccnn2C(C)C)c1Br
Percent Effect (30 µM, 30.03 µM): -7.131%

CCOC[C@]12COC[C@H]1CN(Cc1ccc(F)c(F)c1)C2.O=C(O)C(F)(F)F
Percent Effect (30.3 µM, […]): 6.986%

CS(=O)(=O)N[C@H]1CN(C(=O)c2cscn2)[C@@H]2CCCO[C@H]12
Percent Effect (30 µM, 30.03 µM): 28.48%

CNC(=O)[C@H]1C[C@@H]2CN(C(=O)c3ccccn3)C[C@@H]2N1S(C)(=O)=O.O=C(O)C(F)(F)F
Percent Effect (30.3 µM, […]): -16.02%

CN1CCCC(CCC(=O)NCCc2nnc(N)s2)C1 (stereo unspecified)
Percent Effect (30 µM, 30.03 µM): 1.066%

Cc1ccc(C(=O)N2CCC3(CC2)CCN(CCN(C)C)C3=O)cn1.O=C(O)C(F)(F)F.O=C(O)C(F)(F)F
Percent Effect (30.3 µM, […]): -7.554%

COCc1nc(C(=O)NS(=O)(=O)c2c(C)c(C)cc(C)c2C)cs1
Percent Effect (30.3 µM, […]): -6.08%

O=C(N1CCOCC1)[C@@]12CCO[C@@H]1CCN(C1CCOCC1)C2.O=C(O)C(F)(F)F
Percent Effect (30 µM, 30.03 µM): -13.03%

CN(C)C(=O)C1OC2(CCN(c3ncc(F)cn3)CC2)c2ccccc21.O=C(O)C(F)(F)F (stereo unspecified)
Percent Effect (30 µM, 30.03 µM): -1.93%

COc1ccc(-c2nnsc2C(=O)N2CCC(C(N)=O)CC2)cc1
Percent Effect (30.3 µM, […]): 7.87%

Cc1ccsc1CN1CC[C@H]2OCC[C@@]2(C(=O)N2CCCO2)C1.O=C(O)C(F)(F)F
Percent Effect (30.3 µM, […]): -14.02%

CCCC(N)CNS(=O)(=O)Cc1cccc(C#N)c1.Cl (stereo unspecified)
Percent Effect (30.3 µM, […]): 63.71%

N#Cc1cccc(CS(=O)(=O)NCC(O)Cc2ccccc2)c1 (stereo unspecified)
Percent Effect (30 µM, 30.03 µM): -15.65%

Cc1ccccc1C(O)CNS(=O)(=O)Cc1cccc(C#N)c1 (stereo unspecified)
Percent Effect (30.3 µM, […]): 7.529%

CCO[C@H]1CO[C@@]2(CCCN(Cc3scnc3C)C2)C1.O=C(O)C(F)(F)F
Percent Effect (30 µM, 30.03 µM): -66.13%

Cc1nc(C)n(CC2CCCN2Cc2ccccn2)n1 (stereo unspecified)
Percent Effect (30.3 µM, […]): 5.601%

c1ccc(-n2ccc(CN3CCCC3Cn3cccn3)n2)cc1 (stereo unspecified)
Percent Effect (30.3 µM, […]): 99.68%

Cc1nc(C)n(CC2CCCN2Cc2ccn(-c3ccccc3)n2)n1 (stereo unspecified)
Percent Effect (30.3 µM, […]): 99.84%

Fc1cccc(-n2ccc(CN3CCCC3Cn3cccn3)n2)c1 (stereo unspecified)
Percent Effect (10 µM): -58.75%

Cc1nc(C)n(CC2CCCN2Cc2cn(-c3ccccc3)nn2)n1 (stereo unspecified)
Percent Effect (30 µM, 30.03 µM): -3.712%

c1ccc(-n2ccc(CN3CCCC3Cn3cncn3)n2)cc1 (stereo unspecified)
Percent Effect (10 µM): -54.26%

O=C(CCN1C[C@@H]2CC[C@H]1C2)N1CCN(c2cccc(Cl)c2)C(=O)C1
Percent Effect (30.3 µM, […]): -18.65%

CN1CCN(C2COC3(CCN(c4ccc(C#N)cc4)CC3)C2)CC1.O=C(O)C(F)(F)F (stereo unspecified)
Percent Effect (30.3 µM, […]): -31.63%

NC(=O)CN1CCC(C(=O)N2CCCC(OCc3cccnc3)C2)CC1 (stereo unspecified)
Percent Effect (30 µM, 30.03 µM): 52.75%

O=C(Cn1ccnc1)N1CCCC(OCc2cccnc2)C1 (stereo unspecified)
Percent Effect (30 µM, 30.03 µM): -76.95%

NC(=O)NCC(=O)N1CCCC(OCc2cccnc2)C1 (stereo unspecified)
Percent Effect (30 µM, 30.03 µM): -86.17%

CCC(NC(=O)CC1CCN(C(C)C)CC1)c1cn2cccnc2n1 (stereo unspecified)
Percent Effect (30 µM, 30.03 µM): -16.96%

CN1[C@@H](C(=O)NCC2CC2)C[C@@H]2CN(Cc3ccsc3)C[C@@H]21.O=C(O)C(F)(F)F.O=C(O)C(F)(F)F
Percent Effect (30.3 µM, […]): -75.19%

O=C1c2cnc(N3CCOCC3)nc2CN1Cc1cccc(F)c1
Percent Effect (30 µM, 30.03 µM): -25.27%

Cc1cc(OCCC(=O)Nc2cccc(F)c2)nnc1C
Percent Effect (30 µM, 30.03 µM): 46.79%

Cc1cc(OCC(=O)NCc2ccc(F)cc2)nnc1C
Percent Effect (30 µM, 30.03 µM): 16.49%

Cc1cc(OCCC(=O)NCc2ccc(F)cc2)nnc1C
Percent Effect (30 µM, 30.03 µM): 71.51%

Cc1noc(C)c1CN1CCC2(CC1)C(c1ccccc1)CC(=O)N2C.O=C(O)C(F)(F)F (stereo unspecified)
Percent Effect (30.3 µM, […]): -57.86%

COc1ccc(CC(=O)N2C[C@H]3CN(Cc4ccccn4)C[C@H]3C2)cc1.O=C(O)C(F)(F)F
Percent Effect (30.3 µM, […]): -4.643%

Cc1occc1C(=O)N1CCCN(Cc2nccn2C)CC1
Percent Effect (30.3 µM, […]): 4.115%

Cc1occc1C(=O)N1CCCN(Cc2nccn2C(C)C)CC1
Percent Effect (30.3 µM, […]): 53.23%

CC(C)n1ccnc1CN1CCCN(C(=O)c2cccnc2O)CC1
Percent Effect (30 µM, 30.03 µM): -16.49%

CCS(=O)(=O)N1Cc2[nH]nc(COCc3cccnc3)c2C1.O=C(O)C(F)(F)F
Percent Effect (30.3 µM, […]): -37.05%

O=C(O)C(F)(F)F.O=C(O)C(F)(F)F.O=C(O)C(F)(F)F.c1cnn(C[C@@H]2C[C@@H]3CN(CC4CC4)CC[C@@H]3N2c2nccs2)c1
Percent Effect (30.3 µM, […]): 61.8%

CCC(=O)N1CC[C@H]2[C@H](C[C@@H](Cn3cccn3)N2c2nccs2)C1.O=C(O)C(F)(F)F.O=C(O)C(F)(F)F
Percent Effect (30.3 µM, […]): -3.444%

CC(C)N1CC[C@H]2[C@H](C[C@@H](Cn3cccn3)N2c2nccs2)C1.O=C(O)C(F)(F)F.O=C(O)C(F)(F)F.O=C(O)C(F)(F)F
Percent Effect (30.3 µM, […]): -34.12%

CC(=O)N1CCC2(CC1)C(=O)N(CC1CCN(C)CC1)c1ccccc12.O=C(O)C(F)(F)F
Percent Effect (30.3 µM, […]): -5.968%

CCNc1cc2c(nn1)CCN(C(=O)c1cc3cc(C)ccc3o1)C2
Percent Effect (10 µM): -11.72% | Percent Effect (30.3 µM, […]): 30.23%

CCNc1cc2c(nn1)CCN(C(=O)c1cc3nc(C)ccc3o1)C2
Percent Effect (30 µM, 30.03 µM): 62.84%

CCNc1cc2c(nn1)CCN(C(=O)c1cc3ccccc3o1)C2
Percent Effect (10 µM): -51.84% | Percent Effect (30.3 µM, […]): 2.809%

Cn1cc(CNC2CCc3c(ccc(=O)n3Cc3ccncc3)C2)cn1.O=C(O)C(F)(F)F.O=C(O)C(F)(F)F (stereo unspecified)
Percent Effect (30.3 µM, […]): 3.089%

CCc1cc(N(C)Cc2ccno2)n2nc(C)c(C)c2n1
Percent Effect (30 µM, 30.03 µM): 69.73%

CCc1cc(N(C)Cc2ccncn2)n2nc(C)c(C)c2n1
Percent Effect (30 µM, 30.03 µM): 25.26%

CCc1cc(N(C)Cc2ccnc(C)c2)n2nc(C)c(C)c2n1
Percent Effect (30 µM, 30.03 µM): -13.68%

CC(=O)N1CCCN(C(=O)c2ccc(=O)n(C)c2)c2ccccc21
Percent Effect (30.3 µM, […]): -14.08%

Cn1cc(N2CC3(CCN(CC4CC4)CC3)OCC2=O)cn1.O=C(O)C(F)(F)F
Percent Effect (30 µM, 30.03 µM): -14.55%

O=C(NCCC1=CCCCC1)c1n[nH]c2c1CCCC2
Percent Effect (30.3 µM, […]): 9.564%

Cc1cc(C(=O)N2CCN(C)CC2)nn1CC(=O)NCc1cccs1.Cl
Percent Effect (30.3 µM, […]): 4.887%

CN1CCc2c(C#N)c(NCC3CCCO3)n3cnnc3c2C1.Cl (stereo unspecified)
Percent Effect (30 µM, 30.03 µM): -22.69%

CC(NC(=O)CSCC(N)=O)c1ccccc1Oc1ccccc1 (stereo unspecified)
Percent Effect (30.3 µM, […]): 5.896%

CN1[C@H](CN2CCCC2)C[C@@H]2CN(C(=O)c3cccn3C)CC[C@@H]21.O=C(O)C(F)(F)F.O=C(O)C(F)(F)F
Percent Effect (30.3 µM, […]): 14%

O=C(O)c1cc(S(=O)(=O)Nc2cnn(C3CCOCC3)c2)ccc1F
Percent Effect (30 µM, 30.03 µM): -3.686%

Cc1ccc(S(=O)(=O)Nc2cnn(C3CCOCC3)c2)cc1C
Percent Effect (30 µM, 30.03 µM): -12.07%

O=S(=O)(Nc1cnn(C2CCOCC2)c1)c1ccc(F)c(F)c1
Percent Effect (30 µM, 30.03 µM): 51.53%

CC(C)CS(=O)(=O)N1CCC2(CN(c3ccsc3)C(=O)CN2C)C1.O=C(O)C(F)(F)F (stereo unspecified)
Percent Effect (30 µM, 30.03 µM): -44.48%

CC(=O)Nc1ccc(-c2ccccc2NC(=O)CN)cc1
Percent Effect (30 µM, 30.03 µM): -52.76%

Cl.NCCC(=O)Nc1ccc(-c2ccccc2)cc1
Percent Effect (30.3 µM, […]): 22.23% | Percent Effect (10 mM, 10 mM as filed; unlikely as a test dose): 97.12%

O=C(CCn1ccccc1=O)Nc1ccc(C(=O)O)cc1
Percent Effect (30 µM, 30.03 µM): 4.206%

O=C(O)C(F)(F)F.O=C([C@H]1C[C@H]2OCC[C@H]2N(CC2CC2)C1)N1CCCCO1
Percent Effect (30.3 µM, […]): -275.5%

O=C(O)C(F)(F)F.O=C1COC2(CCN(Cc3ccsc3)CC2)CN1
Percent Effect (30 µM, 30.03 µM): -11.85%

CS(=O)(=O)NCC1CCCN(Cc2ccccc2F)C1 (stereo unspecified)
Percent Effect (30 µM, 30.03 µM): -12.86%

COC1CCN(C(=O)Nc2ccccc2)CC(=O)N(C)c2ccccc21 (stereo unspecified)
Percent Effect (30.3 µM, […]): 83.76%

COC1CCN(C(=O)C2CCCC2)CC(=O)N(C)c2ccccc21 (stereo unspecified)
Percent Effect (30.3 µM, […]): -34.54%

COC1CN(C(=O)Nc2ccccc2)CCC(=O)N(C)c2ccccc21 (stereo unspecified)
Percent Effect (30.3 µM, […]): -31.75%
